39 compounds from PubChem BioAssay (NCI) can be followed below.

SMILES strings stand for the structures. The panel holds about 83,000 compounds, 20% with a hit somewhere; the sample as a whole holds those more often.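 Plates (96-well) were seeded with cells, treated with compound at one concentration, and incubated for 48 hours before percent growth was determined.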 Active and inactive are the calls of the source. How the source made its calls: active means growth percent below 10; inactive means the rest.

The first test relates to UACC-257 melanoma. The experiment in a line: NCI-60 one-dose screen, 48 h (100 = growth as untreated, 0 = no growth, -100 = all killed). The note with it: 10 µM unless noted.
For `OC(c1ccccc1)c1nnc(SCc2ccccc2)n1Cc1ccccc1` (stereo not drawn), the growth was 103% (inactive).
Still for that read-out and setting: the value for `COc1ccc(/C=C2\SC(=Nc3ccccc3)NC2=O)cc1` was -91.8% (active); that for `COc1ccc(-n2c(C(O)c3ccccc3)nn(CN3CCOCC3)c2=S)cc1` (stereo not drawn) was 105% (inactive).
Turning to `CN(O)c1nc(N(C)O)nc(N2CCOCC2)n1`, the growth was 30% (inactive).
On the same count and under the same terms, the value for `O=C(NC(=S)Nc1cccc(NC(=S)NC(=O)c2ccccc2)c1)c1ccccc1` was 44.7% (inactive); that for `Cn1c2c(c(=O)[nH]c1=O)NC1=C(C(=O)c3ccccc31)C1(C=C(O)c3ccccc31)N2` (stereo not drawn) was 115% (inactive).
The same measure, in the same setting: to `Nc1nc(Nc2cccc(F)c2)nc2ccccc12` belongs 12% (inactive).
Still for that read-out and setting: to `COc1cc(OC)cc(N2C(=O)N(Cc3ccc(C(C)(C)C)cc3)c3ccccc3S2(=O)=O)c1` belongs 105% (inactive); to `CC/C=C\C[C@H](O)C/C=C1/C(=O)C=C[C@@H]1C/C=C\CCCC(=O)OCCS(=O)(=O)c1ccccc1`, 66.8% (inactive).
As to `COc1ccc(C2Nc3ncnc(N)c3N=C3c4ccccc4C(=O)C32)cc1` (stereo not drawn), the growth was 102% (inactive).
The same measure, in the same setting: to `O=CCCCC(O)C=O` (stereo not drawn) belongs 106% (inactive); to `COC(=O)/C(=C\c1c(-c2ccccc2)[nH]c2ccccc12)S(C)(=O)=O`, 67.4% (inactive).
As for `COc1ccc(-c2nsc3c2NC(=O)CC3c2ccsc2)cc1` (stereo not drawn), the growth is 77.3% (inactive).
As for `FC(F)(F)c1cccc(Nc2nc(-c3ccccc3)nc3ncccc23)c1`, the growth is -52.7% (active).
Still for that read-out and setting: to `COC(=O)/C(=C\c1c(C)[nH]c2ccccc12)S(=O)(=O)c1ccccc1` belongs 29.4% (inactive).
On to `O=Nc1c(O)ccc2ccccc12.O=Nc1c(O)ccc2ccccc12.O=Nc1c([O-])ccc2ccccc12.[Fe+3]`, for which the growth was 110% (inactive).
Still for that read-out and setting: to `COc1cccc(C(=O)Cn2cc(/C=C(\C#N)S(=O)(=O)c3ccccc3)c3ccccc32)c1` belongs 89.9% (inactive); to `CC(=O)O[C@@H]1/C=C/C(=O)N[C@@H](C)CCC/C=C/[C@@H]2CCC[C@H]21`, 101% (inactive); to `CC(C)(C)c1ccc(C2CC(=O)C3=C(C2)Nc2ccccc2N(C(=O)c2ccccc2Cl)C3c2ccc(F)cc2)cc1` (stereo not drawn), -34.1% (active).
The same measure, in the same setting: the value for `O=C1/C=C/[C@@H](O)[C@@H]2C[C@@H](O)C[C@H]2/C=C/CCCCO1` was 9.88% (active); that for `CN1CCN(c2nc(Nc3ccc(O)cc3)nc3ccccc23)CC1` was 59.2% (inactive); that for `O=C(NN1C(=O)CSC1c1ccc(Cl)cc1)c1[nH]c2ccc(F)cc2c1-c1ccccc1` (stereo not drawn) was 74.4% (inactive).
As to `CSc1nc2c(c(=O)n1C)N=C1c3ccccc3C(=O)C1C(c1ccccc1)N2` (stereo not drawn), the growth was 102% (inactive).
For `CCCC(=O)CC(C)=O.CCCC(=O)CC(C)=O.[Cu]`, the growth was 74.9% (inactive).
The same measure, in the same setting: to `N#C/C(=C\c1c(-c2ccccc2)[nH]c2ccccc12)S(=O)(=O)c1ccccc1` belongs 73.8% (inactive); to `O=C(Nc1ccc(Cl)cc1)c1cc2ccccc2cc1OP(=O)(O)O`, 15.7% (inactive); to `COc1ccc(/C=C2\N=C(c3ccccc3)N(c3ccc(-c4nc5ccc(C)cc5s4)cc3)C2=O)cc1`, 111% (inactive).
As to `CSc1nc2c(c(=O)[nH]1)N=C1c3ccccc3C(=O)C1C(c1ccccc1)N2` (stereo not drawn), the growth was 74.5% (inactive).
On the same count and under the same terms, to `CCOC(=O)c1c(Cl)c2c(n1Cc1ccccc1)-c1oncc1CCC2` belongs 79.7% (inactive); to `COc1cc([C@@H]2NC(=O)NC(C)=C2C(=O)Nc2nc(-c3ccc(Cl)cc3)cs2)ccc1O`, 104% (inactive).
Regarding `N#C/C(=C\c1c(-c2ccccc2)[nH]c2ccccc12)C(=O)c1ccccc1`, the growth was 61.6% (inactive).
`CCN(CC)c1cc(C)c2cc(NC(=O)c3cccc(OC)c3)ccc2n1`: the growth is 105% (inactive).
Same read-out and setting: the value for `COc1nc2c(c(=O)n1C)N=C1c3ccccc3C(=O)C1C(c1ccccc1)N2` (stereo not drawn) was 96.7% (inactive).
On the same count and under the same terms, to `CCOc1ccccc1CN1CCc2nc3cc(C(C)(C)C)[nH]n3c(=O)c2C1` belongs 108% (inactive); to `COc1ccc(-n2c(C(O)c3ccccc3)n[nH]c2=S)cc1` (stereo not drawn), 90.4% (inactive).
`CC(=O)n1cc(-c2c[nH]c3ccccc23)c(-c2ccc(Cl)cc2)n1`: the growth was 103% (inactive).
With `N#CC(C#N)=Cc1c(-c2ccccc2)[nH]c2ccccc12`, the growth is 52.3% (inactive).
Take `Nc1ccc(C2c3ccccc3Oc3ccccc32)cc1`: the growth was 102% (inactive).
As to `COc1cc(C#N)cc2[nH]c(=O)oc12`, the growth was 106% (inactive).

A further test relates to M14 melanoma. The description is as above. As to conditions: 10 µM unless noted.
As for `OC(c1ccccc1)c1nnc(SCc2ccccc2)n1Cc1ccccc1` (stereo not drawn), the growth was 88% (inactive).
Turning to `COc1ccc(/C=C2\SC(=Nc3ccccc3)NC2=O)cc1`, the growth was -79.8% (active).
Turning to `COc1ccc(-n2c(C(O)c3ccccc3)nn(CN3CCOCC3)c2=S)cc1` (stereo not drawn), the growth was 95.2% (inactive).
Consider `CN(O)c1nc(N(C)O)nc(N2CCOCC2)n1`, for which the growth is 16% (inactive).
On the same count and under the same terms, the value for `O=C(NC(=S)Nc1cccc(NC(=S)NC(=O)c2ccccc2)c1)c1ccccc1` was 73.5% (inactive).
With `Cn1c2c(c(=O)[nH]c1=O)NC1=C(C(=O)c3ccccc31)C1(C=C(O)c3ccccc31)N2` (stereo not drawn), the growth is 96.8% (inactive).
The same measure, in the same setting: to `Nc1nc(Nc2cccc(F)c2)nc2ccccc12` belongs 22.9% (inactive); to `COc1cc(OC)cc(N2C(=O)N(Cc3ccc(C(C)(C)C)cc3)c3ccccc3S2(=O)=O)c1`, 85.2% (inactive).
As for `CC/C=C\C[C@H](O)C/C=C1/C(=O)C=C[C@@H]1C/C=C\CCCC(=O)OCCS(=O)(=O)c1ccccc1`, the growth is 27.5% (inactive).
Same read-out and setting: to `COc1ccc(C2Nc3ncnc(N)c3N=C3c4ccccc4C(=O)C32)cc1` (stereo not drawn) belongs 94.8% (inactive).
On the same count and under the same terms, to `O=CCCCC(O)C=O` (stereo not drawn) belongs 105% (inactive).
Same read-out and setting: to `COC(=O)/C(=C\c1c(-c2ccccc2)[nH]c2ccccc12)S(C)(=O)=O` belongs 14.9% (inactive).
With `COc1ccc(-c2nsc3c2NC(=O)CC3c2ccsc2)cc1` (stereo not drawn), the growth is 18% (inactive).
As to `FC(F)(F)c1cccc(Nc2nc(-c3ccccc3)nc3ncccc23)c1`, the growth is -86.6% (active).
Take `COC(=O)/C(=C\c1c(C)[nH]c2ccccc12)S(=O)(=O)c1ccccc1`: the growth is 33.7% (inactive).
The same measure, in the same setting: the value for `O=Nc1c(O)ccc2ccccc12.O=Nc1c(O)ccc2ccccc12.O=Nc1c([O-])ccc2ccccc12.[Fe+3]` was 97.2% (inactive); that for `COc1cccc(C(=O)Cn2cc(/C=C(\C#N)S(=O)(=O)c3ccccc3)c3ccccc32)c1` was 86.5% (inactive); that for `CC(=O)O[C@@H]1/C=C/C(=O)N[C@@H](C)CCC/C=C/[C@@H]2CCC[C@H]21` was 103% (inactive).
The same measure, in the same setting: the value for `CC(C)(C)c1ccc(C2CC(=O)C3=C(C2)Nc2ccccc2N(C(=O)c2ccccc2Cl)C3c2ccc(F)cc2)cc1` (stereo not drawn) was 5.11% (active); that for `O=C1/C=C/[C@@H](O)[C@@H]2C[C@@H](O)C[C@H]2/C=C/CCCCO1` was 30.2% (inactive); that for `CN1CCN(c2nc(Nc3ccc(O)cc3)nc3ccccc23)CC1` was 50.3% (inactive).
As to `O=C(NN1C(=O)CSC1c1ccc(Cl)cc1)c1[nH]c2ccc(F)cc2c1-c1ccccc1` (stereo not drawn), the growth was 57.3% (inactive).
Turning to `CSc1nc2c(c(=O)n1C)N=C1c3ccccc3C(=O)C1C(c1ccccc1)N2` (stereo not drawn), the growth was 62.2% (inactive).
The same measure, in the same setting: the value for `CCCC(=O)CC(C)=O.CCCC(=O)CC(C)=O.[Cu]` was 100% (inactive); that for `N#C/C(=C\c1c(-c2ccccc2)[nH]c2ccccc12)S(=O)(=O)c1ccccc1` was 42.8% (inactive).
In the case of `O=C(Nc1ccc(Cl)cc1)c1cc2ccccc2cc1OP(=O)(O)O`, the growth is 31.9% (inactive).
As for `COc1ccc(/C=C2\N=C(c3ccccc3)N(c3ccc(-c4nc5ccc(C)cc5s4)cc3)C2=O)cc1`, the growth was 98.9% (inactive).
For the compound `CSc1nc2c(c(=O)[nH]1)N=C1c3ccccc3C(=O)C1C(c1ccccc1)N2` (stereo not drawn), the growth was 29.4% (inactive).
Same read-out and setting: to `CCOC(=O)c1c(Cl)c2c(n1Cc1ccccc1)-c1oncc1CCC2` belongs 55.3% (inactive); to `COc1cc([C@@H]2NC(=O)NC(C)=C2C(=O)Nc2nc(-c3ccc(Cl)cc3)cs2)ccc1O`, 94.2% (inactive).
Still for that read-out and setting: the value for `N#C/C(=C\c1c(-c2ccccc2)[nH]c2ccccc12)C(=O)c1ccccc1` was 37.6% (inactive).
`CCN(CC)c1cc(C)c2cc(NC(=O)c3cccc(OC)c3)ccc2n1`: the growth is 77.3% (inactive).
In the case of `COc1nc2c(c(=O)n1C)N=C1c3ccccc3C(=O)C1C(c1ccccc1)N2` (stereo not drawn), the growth was 82.9% (inactive).
The same measure, in the same setting: the value for `CCOc1ccccc1CN1CCc2nc3cc(C(C)(C)C)[nH]n3c(=O)c2C1` was 91.6% (inactive); that for `COc1ccc(-n2c(C(O)c3ccccc3)n[nH]c2=S)cc1` (stereo not drawn) was 90% (inactive).
On the same count and under the same terms, to `CC(=O)n1cc(-c2c[nH]c3ccccc23)c(-c2ccc(Cl)cc2)n1` belongs 76.1% (inactive); to `N#CC(C#N)=Cc1c(-c2ccccc2)[nH]c2ccccc12`, 27.7% (inactive); to `Nc1ccc(C2c3ccccc3Oc3ccccc32)cc1`, 107% (inactive).
The same measure, in the same setting: the value for `COc1cc(C#N)cc2[nH]c(=O)oc12` was 102% (inactive).
